Design in all cases: scale not given: direction of the effect not stated beside the values
Assay [1] addresses Protein translocase subunit SecA (Escherichia coli (strain K12)) (UniProt P10408). The experiment in a line: Assay to Identify E. coli SecA ATPase Inhibitors. Format: functional. To be noted: 30 µM.
Assay [2] has as its target T1, Ubiquitin-activating enzyme e1, putative (Leishmania donovani (strain BPK282A1)) (UniProt E9BSI1).
T1 sequence (whole entry): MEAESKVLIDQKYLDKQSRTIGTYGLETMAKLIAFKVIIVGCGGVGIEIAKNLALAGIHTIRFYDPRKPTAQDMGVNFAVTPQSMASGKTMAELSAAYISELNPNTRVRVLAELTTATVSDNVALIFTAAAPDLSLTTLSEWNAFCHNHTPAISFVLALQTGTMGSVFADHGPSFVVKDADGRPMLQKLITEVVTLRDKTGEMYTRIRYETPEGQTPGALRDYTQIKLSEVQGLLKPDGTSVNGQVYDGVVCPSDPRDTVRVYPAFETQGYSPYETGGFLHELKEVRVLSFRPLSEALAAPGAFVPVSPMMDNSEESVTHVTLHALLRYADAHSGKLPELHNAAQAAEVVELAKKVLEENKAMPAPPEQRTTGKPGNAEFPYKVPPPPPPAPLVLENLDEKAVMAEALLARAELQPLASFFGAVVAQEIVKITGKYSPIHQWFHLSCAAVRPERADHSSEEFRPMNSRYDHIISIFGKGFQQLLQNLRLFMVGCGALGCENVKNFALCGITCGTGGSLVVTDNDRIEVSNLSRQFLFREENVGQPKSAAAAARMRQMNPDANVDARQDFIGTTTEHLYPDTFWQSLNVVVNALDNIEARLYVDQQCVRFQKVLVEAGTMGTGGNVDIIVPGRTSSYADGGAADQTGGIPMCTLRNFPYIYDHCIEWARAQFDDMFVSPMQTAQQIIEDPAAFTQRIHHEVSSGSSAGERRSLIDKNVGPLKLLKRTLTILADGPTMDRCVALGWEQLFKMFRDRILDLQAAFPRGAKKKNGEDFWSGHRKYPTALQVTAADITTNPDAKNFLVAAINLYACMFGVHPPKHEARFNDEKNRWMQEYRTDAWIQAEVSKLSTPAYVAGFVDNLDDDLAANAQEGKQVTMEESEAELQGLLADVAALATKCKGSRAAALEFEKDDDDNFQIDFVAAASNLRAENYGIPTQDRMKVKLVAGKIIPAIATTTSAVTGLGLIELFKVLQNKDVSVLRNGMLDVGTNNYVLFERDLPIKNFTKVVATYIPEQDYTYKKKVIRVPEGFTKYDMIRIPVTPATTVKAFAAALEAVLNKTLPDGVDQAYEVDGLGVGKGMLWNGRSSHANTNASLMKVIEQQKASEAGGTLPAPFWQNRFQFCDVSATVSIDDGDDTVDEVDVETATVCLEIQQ
The experiment in a line: Leishmania donovani Ubiquitin Activating Enzyme (LdE1). Format: functional. To be noted: 30 µM.

The target of assay [3] is AMP-activated protein kinase, AMPK (Homo sapiens) (UniProt P54646+O43741+P54619+Q9UGJ0+Q9Y478+Q13131+Q9UGI9). The experiment in a line: AMP-dependent Kinase enzyme assay. An in vitro enzyme assay that detects ADP turnover that is directly proportional to AMPK activity. This uses naive AMPK that is activated during the assay with MK-8722. Format: functional. The settings on record: 30 µM.

Assay [4] addresses Sialic acid-binding Ig-like lectin 9 (Homo sapiens) (UniProt Q9Y336). Kind of assay: Hs-Siglec9 ALPHAscreen SOP 20170721. The settings on record: 10 µM. (In general: In Alpha technology, singlet oxygen from a donor bead excites a nearby acceptor bead.)
Assay [5] has as its system Trypanosoma cruzi. Kind of assay: Trypanosoma cruzi phosphomannomutase and mannose-1-phosphate guanylyltransferase assay. Format: functional. To be noted: 10 µM.
Assay [6] deals with T2, Arginase-2, mitochondrial (Homo sapiens) (UniProt P78540).
T2 sequence (whole entry): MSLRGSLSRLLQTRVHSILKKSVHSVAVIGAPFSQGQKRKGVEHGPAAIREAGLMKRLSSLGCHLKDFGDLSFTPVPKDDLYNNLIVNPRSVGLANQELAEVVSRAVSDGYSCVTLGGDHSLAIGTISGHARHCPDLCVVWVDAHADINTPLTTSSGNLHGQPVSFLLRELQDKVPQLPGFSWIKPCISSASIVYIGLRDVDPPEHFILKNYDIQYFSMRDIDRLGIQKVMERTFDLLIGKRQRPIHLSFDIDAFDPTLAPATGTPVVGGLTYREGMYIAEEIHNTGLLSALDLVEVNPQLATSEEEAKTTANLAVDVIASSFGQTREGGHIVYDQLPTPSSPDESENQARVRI
Kind of assay: in vitro enzyme assay to detect the production of urea directly proportional to the activity of Arginase II. Further: in the data most compounds retested in dose-response had high values. Format: functional. To be noted: 33.3 µM.

The target in assay [7] is T3, Proteasome subunit beta (Trypanosoma cruzi) (UniProt O96673).
T3 sequence (whole entry): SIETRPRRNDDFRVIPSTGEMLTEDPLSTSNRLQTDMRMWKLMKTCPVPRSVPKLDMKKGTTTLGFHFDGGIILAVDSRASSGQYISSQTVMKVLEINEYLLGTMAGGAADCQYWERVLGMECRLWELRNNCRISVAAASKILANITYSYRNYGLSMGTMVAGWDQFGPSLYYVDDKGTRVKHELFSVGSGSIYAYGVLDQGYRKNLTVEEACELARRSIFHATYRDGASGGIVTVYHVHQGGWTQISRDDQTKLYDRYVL
Kind of assay: Trypanosoma cruzi proteasome chymotrypsin-like activity (TcProtChymo) assay. Further: in the data most compounds retested in dose-response had high values. Format: functional. The settings on record: 9.37 µM.

Assay [8] deals with N/A. The experiment in a line: Trypanosoma cruzi proteasome luciferase counter-screen. Format: functional. To be noted: 9.37 µM. On the technique in general: Counterscreens check selectivity or assay interference.
The species entered for assay [9] is Homo sapiens. The experiment in a line: To identify inhibition of the IFN signalling (Jak-Stat) pathway via expression of an eGFP reporter gene under the control of an IFN-stimulated response element (ISRE) containing MxA promoter. Format: functional. To be noted: 30 µM. (In a reporter assay the amount or activity of a reporter protein is the signal.)
Assay [10] addresses T4, Tyrosyl-tRNA synthetase, putative (Trypanosoma cruzi (strain CL Brener)) (UniProt Q4DSP6).
T4 sequence (whole entry): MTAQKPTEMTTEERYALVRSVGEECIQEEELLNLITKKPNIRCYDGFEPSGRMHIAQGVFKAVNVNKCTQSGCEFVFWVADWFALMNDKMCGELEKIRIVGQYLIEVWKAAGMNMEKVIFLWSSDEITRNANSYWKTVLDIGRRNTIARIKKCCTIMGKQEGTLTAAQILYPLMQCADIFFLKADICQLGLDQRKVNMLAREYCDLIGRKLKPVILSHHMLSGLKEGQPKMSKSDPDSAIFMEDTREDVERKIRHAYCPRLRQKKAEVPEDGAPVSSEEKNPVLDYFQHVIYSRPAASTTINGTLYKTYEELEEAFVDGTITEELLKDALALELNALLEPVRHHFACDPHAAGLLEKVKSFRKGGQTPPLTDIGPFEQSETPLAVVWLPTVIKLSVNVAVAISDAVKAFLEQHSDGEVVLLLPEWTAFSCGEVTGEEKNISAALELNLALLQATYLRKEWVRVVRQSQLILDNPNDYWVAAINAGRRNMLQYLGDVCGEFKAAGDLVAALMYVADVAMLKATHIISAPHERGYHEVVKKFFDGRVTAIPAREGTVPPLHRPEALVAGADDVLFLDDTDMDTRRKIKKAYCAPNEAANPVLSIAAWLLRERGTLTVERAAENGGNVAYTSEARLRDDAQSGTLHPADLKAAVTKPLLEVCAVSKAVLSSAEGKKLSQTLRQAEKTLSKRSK
The experiment in a line: Trypanosoma cruzi tyrosyl tRNA synthetase (TcYRS) _High Tyrosine SOP. Further: in the data most compounds retested in dose-response had high values. Format: functional. To be noted: 30 µM.

The target of assay [11] is T4, Tyrosyl-tRNA synthetase, putative (Trypanosoma cruzi (strain CL Brener)). Kind of assay: Trypanosoma cruzi tyrosyl tRNA synthetase (TcYRS) SOP. Format: functional. To be noted: 30 µM.
In assay [12] the target is Chromo domain-containing protein 1 (Saccharomyces cerevisiae (strain ATCC 204508 / S288c) (Baker's yeast)) (UniProt P32657). The experiment in a line: ScCHD-1 Enzyme Inhibition Assay. Further: in the data most compounds retested in dose-response had high values. To be noted: 30 µM. Format: functional.

Several values for one entry are separate records, joined by “and”; a condition that tells them apart may be missing. Equal entries are not always repeated. For part of these data: Results with a measured potency or affinity are listed apart.

Chromo domain-containing protein 1 (Saccharomyces cerevisiae (strain ATCC 204508 / S288c) (Baker's yeast)), sequence (P32657 whole entry, the tested form may be a part): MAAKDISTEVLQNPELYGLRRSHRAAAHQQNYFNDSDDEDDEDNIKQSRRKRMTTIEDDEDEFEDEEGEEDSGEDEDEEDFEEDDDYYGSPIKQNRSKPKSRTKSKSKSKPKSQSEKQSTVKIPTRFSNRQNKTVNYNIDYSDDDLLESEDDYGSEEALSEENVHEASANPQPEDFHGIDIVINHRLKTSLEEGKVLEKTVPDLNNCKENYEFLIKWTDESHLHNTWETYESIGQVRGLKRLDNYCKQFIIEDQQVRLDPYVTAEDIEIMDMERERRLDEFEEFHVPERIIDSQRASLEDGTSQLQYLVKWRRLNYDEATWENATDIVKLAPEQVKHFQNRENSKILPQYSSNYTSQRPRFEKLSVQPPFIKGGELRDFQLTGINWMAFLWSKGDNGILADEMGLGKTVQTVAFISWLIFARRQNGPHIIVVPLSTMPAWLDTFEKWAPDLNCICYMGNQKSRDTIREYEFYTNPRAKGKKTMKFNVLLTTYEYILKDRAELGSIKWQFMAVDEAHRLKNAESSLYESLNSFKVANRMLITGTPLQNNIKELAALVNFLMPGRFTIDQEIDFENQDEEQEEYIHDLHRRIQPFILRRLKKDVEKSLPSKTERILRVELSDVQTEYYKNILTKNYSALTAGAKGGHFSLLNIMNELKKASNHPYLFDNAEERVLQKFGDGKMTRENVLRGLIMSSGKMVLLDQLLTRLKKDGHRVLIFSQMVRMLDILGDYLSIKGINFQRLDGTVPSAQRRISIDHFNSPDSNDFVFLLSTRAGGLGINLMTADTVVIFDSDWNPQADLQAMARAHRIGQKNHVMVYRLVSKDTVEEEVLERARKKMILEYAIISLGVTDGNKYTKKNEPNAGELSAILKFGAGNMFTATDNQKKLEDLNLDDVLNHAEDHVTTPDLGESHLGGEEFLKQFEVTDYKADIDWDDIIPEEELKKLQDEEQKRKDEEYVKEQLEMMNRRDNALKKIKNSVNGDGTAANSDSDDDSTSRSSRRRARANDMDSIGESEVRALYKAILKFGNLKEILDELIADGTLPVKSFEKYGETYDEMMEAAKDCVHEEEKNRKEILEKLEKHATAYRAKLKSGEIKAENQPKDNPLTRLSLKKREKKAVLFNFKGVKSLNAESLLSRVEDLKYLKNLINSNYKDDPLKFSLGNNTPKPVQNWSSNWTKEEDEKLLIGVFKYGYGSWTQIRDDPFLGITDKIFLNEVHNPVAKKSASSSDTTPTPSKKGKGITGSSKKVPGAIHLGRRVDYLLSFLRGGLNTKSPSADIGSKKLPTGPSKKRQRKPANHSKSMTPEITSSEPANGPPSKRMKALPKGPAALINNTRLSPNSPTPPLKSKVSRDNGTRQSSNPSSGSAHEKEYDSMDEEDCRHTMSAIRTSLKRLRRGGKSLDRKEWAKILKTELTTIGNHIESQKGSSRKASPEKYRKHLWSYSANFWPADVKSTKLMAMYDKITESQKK
Sialic acid-binding Ig-like lectin 9 (Homo sapiens), sequence (Q9Y336 whole entry): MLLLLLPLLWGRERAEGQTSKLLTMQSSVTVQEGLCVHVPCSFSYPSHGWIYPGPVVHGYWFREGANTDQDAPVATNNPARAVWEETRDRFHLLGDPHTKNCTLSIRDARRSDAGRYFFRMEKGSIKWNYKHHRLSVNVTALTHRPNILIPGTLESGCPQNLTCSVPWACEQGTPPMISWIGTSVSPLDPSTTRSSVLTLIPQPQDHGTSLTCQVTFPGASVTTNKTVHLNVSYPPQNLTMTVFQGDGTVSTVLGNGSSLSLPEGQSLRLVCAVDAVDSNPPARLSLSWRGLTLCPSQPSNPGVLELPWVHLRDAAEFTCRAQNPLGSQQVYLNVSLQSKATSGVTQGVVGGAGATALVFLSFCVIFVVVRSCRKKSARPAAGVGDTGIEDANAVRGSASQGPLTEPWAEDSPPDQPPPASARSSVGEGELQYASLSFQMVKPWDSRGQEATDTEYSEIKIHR
Protein translocase subunit SecA (Escherichia coli (strain K12)), sequence (P10408 whole entry): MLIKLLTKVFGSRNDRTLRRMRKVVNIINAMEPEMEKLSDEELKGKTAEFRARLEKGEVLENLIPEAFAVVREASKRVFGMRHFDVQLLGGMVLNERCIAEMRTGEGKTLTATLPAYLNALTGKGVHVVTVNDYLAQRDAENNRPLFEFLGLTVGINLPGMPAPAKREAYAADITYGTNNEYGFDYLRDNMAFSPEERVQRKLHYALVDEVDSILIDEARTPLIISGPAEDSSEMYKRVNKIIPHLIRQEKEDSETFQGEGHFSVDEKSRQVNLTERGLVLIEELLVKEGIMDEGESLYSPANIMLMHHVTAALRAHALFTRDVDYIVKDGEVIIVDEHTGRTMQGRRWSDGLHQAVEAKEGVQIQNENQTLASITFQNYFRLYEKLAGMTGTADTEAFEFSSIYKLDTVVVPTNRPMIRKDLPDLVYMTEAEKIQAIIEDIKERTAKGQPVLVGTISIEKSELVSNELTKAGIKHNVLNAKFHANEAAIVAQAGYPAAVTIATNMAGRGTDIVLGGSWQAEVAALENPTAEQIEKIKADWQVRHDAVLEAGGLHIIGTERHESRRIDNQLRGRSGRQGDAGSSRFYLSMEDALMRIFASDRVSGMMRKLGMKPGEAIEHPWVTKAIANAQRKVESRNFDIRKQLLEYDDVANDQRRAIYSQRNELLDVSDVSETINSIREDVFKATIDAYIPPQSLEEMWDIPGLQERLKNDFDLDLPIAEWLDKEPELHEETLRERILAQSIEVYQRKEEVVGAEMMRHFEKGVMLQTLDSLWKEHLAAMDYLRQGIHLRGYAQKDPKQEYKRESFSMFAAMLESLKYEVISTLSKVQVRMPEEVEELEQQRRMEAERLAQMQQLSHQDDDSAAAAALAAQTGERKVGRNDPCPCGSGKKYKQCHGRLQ

On to `CC(C)c1n[nH]c(C(=O)Nc2cc[nH]n2)c1Br`, for which the Percent Effect was -6.13% in [1]; 5.06% in assay [2]; 24.9% in assay [3]; 3.44% in [4]; -4.25% in assay [5]; -3.8% in assay [6]. In addition, the Percent Effect was 74% and 65.8% and 74.1% in assay [7]; 41.2% and 40.1% in [8]; 24.7% in assay [9]; -0.493% in assay [10]; 1.27% in assay [11]; -0.338% in assay [12].

For `Cc1cc(N2CCN(CC(=O)N(C)C)CC2)nc(-c2ccncc2)n1`, the Percent Effect in [1] was -6.79%; in [2], 23.7%; in assay [3], -6.29%; in [4], -5.92%; in [5], 11%; in assay [6], -11.8%. For the same compound, the Percent Effect is 35.2% and 34.4% and 30.2% in assay [7]; 18.5% and 14.6% in assay [8]; 5.2% in [9]; 20.2% in assay [10]; 28.6% in [11]; -6.26% in [12].

`CCc1nc(COc2ccc(OCc3cnn(C)c3)cc2)no1`: the Percent Effect was -3.52% in assay [1]; 13.5% in assay [2]; -5.93% in assay [3]; 21.3% in assay [4]; 3.86% in [5]; 4.29% in assay [6]. Moreover, the Percent Effect in assay [7] is 50.7% (2×) and 48.5%; in assay [8] it was 32% and 28.2%; in [9], 23.4%; in assay [10], 3.7%; in [11] it was 19.5%; in [12], -9.15%.

With `CCOc1ncccc1NC(=O)c1cc2c(s1)CCC2`, the Percent Effect in assay [1] is 1.48%; in assay [2] it was 9.72%; in [3], 8.31%; in assay [4], 7.26%; in assay [5] it was 2.82%; in assay [6] it was -6.18%. Also, the Percent Effect in [7] is 22.1% and 36.7% and 23%; in assay [8], 13.8% and 15.3%; in assay [9], 9.51%; in [10], 4.21%; in assay [11], 10.3%; in assay [12], 63.8%.

Take `CNC(=O)c1cnc(/C=C/c2ccc(OC)c(O)c2)s1`: the Percent Effect in [1] was -3.24%; in assay [2], 5.41%; in assay [3] it was 32.5%; in assay [4] it was -3.93%; in [5], -5.27%; in [6], 2.08%. Further, the Percent Effect is 31.5% and 31.2% and 35.7% in assay [7]; 10.7% and 15.6% in assay [8]; 16.4% in assay [9]; 3.96% in assay [10]; 6.1% in assay [11]; -1.59% in [12].

As to `c1cc(OCc2ccc3c(c2)OCO3)ccc1CNC1CC1`, the Percent Effect in assay [1] is 7.84%; in assay [2] it was 0%; in [3], 0.713%; in assay [4], -11.4%; in [5], -6.91%; in [6], -18.9%. The Percent Effect in assay [7] was 97.3% and 98.3% and 97.4%; in assay [8], 85.2% and 85%; in assay [9], 14.4%; in assay [10], -2.13%; in assay [11], 0%; in [12], 38.5%.

For `Cc1noc([C@H]2C[C@H]3OCC[C@H]3N(Cc3ccc4c(c3)OCO4)C2)n1`, the Percent Effect in assay [1] is -1.12%; in assay [2], 13.5%; in assay [3] it was 5.01%; in assay [4], -6.24%; in assay [5], -0.88%; in assay [6] it was 6.05%. In addition, the Percent Effect in assay [7] is 11.4% and 30.6% and 12.5%; in [8] it was 7.96% and 8.15%; in assay [9], -2.22%; in assay [10] it was 5.41%; in assay [11] it was 17.9%; in [12], -3.92%.

As to `COc1cccc(-c2nc(C)c(C(=O)NC(CO)CCSC)s2)c1` (stereo not given), the Percent Effect in assay [1] was -3.43%; in [2], 1.33%; in assay [3], 7.43%; in assay [4] it was 6.12%; in [5], -2.36%; in assay [6] it was -11.4%. Moreover, the Percent Effect was 30.1% and 33.3% and 30.7% in [7]; 26.5% and 29.5% in assay [8]; 15.6% in assay [9]; 4.23% in assay [10]; 7.69% in assay [11]; -7.42% in assay [12].

For `Cc1cc(S(=O)(=O)Nc2cccc(-n3cccc3)c2)sc1C(=O)O`, the Percent Effect is 1.39% in assay [1]; 0% in assay [2]; 12.1% in assay [3]; 7.4% in assay [4]; 4.99% in [5]; -0.248% in assay [6]. The Percent Effect in assay [7] was 36.5% and 37.6% and 37.3%; in [8], 19.1% and 16.4%; in [9], -6.8%; in assay [10], -43%; in assay [11] it was -38.3%; in assay [12] it was 32.5%.

In the case of `CC(Cn1cccn1)NCc1csc(-c2ccccc2F)n1` (stereo not given), the Percent Effect in assay [1] is -1.44%; in [2] it was -5.41%; in [3], -14.2%; in [4], 7.22%; in assay [5], 3.87%; in [6] it was -4.41%. Further, the Percent Effect in assay [7] was 90.3% and 88.1% and 85%; in [8] it was 59.5% and 61%; in assay [9] it was 13.2%; in assay [10] it was 1.48%; in [11], 11.1%; in [12] it was -4.62%.

These data come from ChEMBL document CHEMBL3988442, “University of Dundee, Small-Polar-MMV Screening Library” (2021).
